Composite z-score and z-score data for five compounds are collected here from PubChem BioAssay.

Activity calls are given as the source filed them.

Test [1] in a line: small molecules captured by biotinylated probe aFSTL3 – biochemical, small-molecule microarray, fluorescence 635/667, stem cell growth factor project, primary screen (AID 1064).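 Note: measures binding of the biotinylated anti-FSTL3 antibody to printed compounds.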 The conditions noted are these: higher = more signal.
Test [2] is described as follows: binders from COS7 lysate, DM2A8 probe, primary screen, torsin A project, cell lysate, small-molecule microarray, fluorescence 635/667 (AID 1065). The conditions noted are these: higher = more signal, COS7 lysate expressing mutant human TOR1A.
A short description of test [3]: small molecules captured by biotinylated probe aFGF2 – biochemical, small-molecule microarray, fluorescence 635/667, stem cell growth factor project, primary screen (AID 1067).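 Note: measures binding of biotinylated aFGF2 protein to printed compounds on slides; z-score merges feature fluorescence and signal-to-noise across triplicate slides.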 As to conditions: higher = more signal.
A short description of test [4]: small molecules captured by biotinylated probe aFGF10 – biochemical, small-molecule microarray, fluorescence 635/667, stem cell growth factor project, primary screen (AID 1071).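 Note: score merges 667 nm spot intensity and signal to noise from triplicate slides.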 As to conditions: higher = more signal.
The target of test [5] is Neurogenic locus notch homolog protein 2 (Homo sapiens) (UniProt Q04721). Put plainly: small molecules binding Notch2 protein – biochemical, small-molecule microarray, 635 nm fluorescence, stem cell growth factors, primary screen (AID 1073). The conditions noted are these: higher = more signal.
Neurogenic locus notch homolog protein 2 (Homo sapiens), sequence (Q04721 whole entry, looked up, canonical isoform): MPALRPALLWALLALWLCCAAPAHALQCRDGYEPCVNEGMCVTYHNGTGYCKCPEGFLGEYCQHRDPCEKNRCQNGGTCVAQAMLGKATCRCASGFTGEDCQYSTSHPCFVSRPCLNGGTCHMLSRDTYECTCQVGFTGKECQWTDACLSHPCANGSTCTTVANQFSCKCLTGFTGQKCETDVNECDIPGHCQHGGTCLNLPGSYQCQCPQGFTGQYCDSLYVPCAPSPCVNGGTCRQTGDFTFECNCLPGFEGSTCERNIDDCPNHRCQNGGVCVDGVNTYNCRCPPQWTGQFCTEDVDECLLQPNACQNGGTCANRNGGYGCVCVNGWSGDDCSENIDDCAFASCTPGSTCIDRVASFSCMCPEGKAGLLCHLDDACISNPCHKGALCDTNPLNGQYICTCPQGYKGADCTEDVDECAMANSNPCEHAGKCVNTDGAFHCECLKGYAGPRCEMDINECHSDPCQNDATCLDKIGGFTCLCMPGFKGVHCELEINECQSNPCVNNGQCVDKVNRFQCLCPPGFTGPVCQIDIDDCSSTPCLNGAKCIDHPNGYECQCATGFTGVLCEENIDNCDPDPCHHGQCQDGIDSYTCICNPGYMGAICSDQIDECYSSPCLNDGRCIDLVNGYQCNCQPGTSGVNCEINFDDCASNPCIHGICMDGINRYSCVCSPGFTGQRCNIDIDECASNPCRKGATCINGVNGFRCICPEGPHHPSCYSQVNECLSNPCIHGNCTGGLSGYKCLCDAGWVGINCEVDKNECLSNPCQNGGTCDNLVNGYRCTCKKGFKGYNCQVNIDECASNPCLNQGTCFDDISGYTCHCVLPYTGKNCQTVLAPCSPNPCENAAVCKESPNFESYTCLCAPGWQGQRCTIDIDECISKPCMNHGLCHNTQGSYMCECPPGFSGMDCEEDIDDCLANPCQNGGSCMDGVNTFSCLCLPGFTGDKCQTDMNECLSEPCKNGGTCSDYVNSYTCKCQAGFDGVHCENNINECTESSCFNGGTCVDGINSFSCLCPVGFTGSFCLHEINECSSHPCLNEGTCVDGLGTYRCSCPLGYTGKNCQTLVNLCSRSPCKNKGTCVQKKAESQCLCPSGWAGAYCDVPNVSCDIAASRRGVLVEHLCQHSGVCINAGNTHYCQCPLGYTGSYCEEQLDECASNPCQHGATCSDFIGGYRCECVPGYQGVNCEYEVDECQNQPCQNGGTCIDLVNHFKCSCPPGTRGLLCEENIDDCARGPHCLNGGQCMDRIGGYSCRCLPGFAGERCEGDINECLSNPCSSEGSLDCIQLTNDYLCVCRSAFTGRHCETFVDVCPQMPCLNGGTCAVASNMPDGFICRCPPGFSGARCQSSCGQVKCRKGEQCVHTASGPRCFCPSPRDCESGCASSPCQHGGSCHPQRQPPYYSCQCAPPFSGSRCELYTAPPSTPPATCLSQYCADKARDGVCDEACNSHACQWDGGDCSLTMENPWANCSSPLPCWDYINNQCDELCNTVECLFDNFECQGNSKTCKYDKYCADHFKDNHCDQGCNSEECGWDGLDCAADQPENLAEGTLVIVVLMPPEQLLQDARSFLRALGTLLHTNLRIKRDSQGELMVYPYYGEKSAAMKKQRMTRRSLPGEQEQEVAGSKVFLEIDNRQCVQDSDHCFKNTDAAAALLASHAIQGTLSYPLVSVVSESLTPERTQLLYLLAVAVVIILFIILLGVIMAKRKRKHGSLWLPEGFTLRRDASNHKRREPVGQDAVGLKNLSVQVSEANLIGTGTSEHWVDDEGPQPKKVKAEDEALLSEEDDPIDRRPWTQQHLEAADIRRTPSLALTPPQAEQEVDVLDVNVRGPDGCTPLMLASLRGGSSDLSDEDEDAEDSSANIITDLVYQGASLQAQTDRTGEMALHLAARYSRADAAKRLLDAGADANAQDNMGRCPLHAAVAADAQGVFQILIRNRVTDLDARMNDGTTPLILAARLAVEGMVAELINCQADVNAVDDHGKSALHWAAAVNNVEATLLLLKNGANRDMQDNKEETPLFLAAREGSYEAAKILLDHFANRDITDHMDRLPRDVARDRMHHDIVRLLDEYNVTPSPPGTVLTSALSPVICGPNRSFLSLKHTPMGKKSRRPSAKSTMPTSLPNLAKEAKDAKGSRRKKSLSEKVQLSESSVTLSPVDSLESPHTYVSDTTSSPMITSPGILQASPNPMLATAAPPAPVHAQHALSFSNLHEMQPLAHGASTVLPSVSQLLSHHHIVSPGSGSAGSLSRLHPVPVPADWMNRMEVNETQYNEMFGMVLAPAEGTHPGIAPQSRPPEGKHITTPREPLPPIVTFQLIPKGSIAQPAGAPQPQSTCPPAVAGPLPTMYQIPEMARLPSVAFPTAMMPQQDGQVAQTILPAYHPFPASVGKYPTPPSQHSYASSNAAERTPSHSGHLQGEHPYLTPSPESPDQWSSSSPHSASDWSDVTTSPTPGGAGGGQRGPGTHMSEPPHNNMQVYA
Test [6] has as its target Pro-neuregulin-1, membrane-bound isoform (Homo sapiens) (UniProt Q02297). The test can be described thus: small molecules binding neuregulin-1 protein – biochemical, small-molecule microarray, fluorescence 635/667, psychiatric disease protein project, primary screen (AID 1075).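 Note: score combines 667 nm spot fluorescence with signal to noise.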 As to conditions: NRG1 binding, 635 nm fluorescence, higher = more signal.
The test system of test [7] is Neuregulin-1 EGF-like domain. The test can be described thus: small molecules binding NRG1 EGF domain – biochemical, small-molecule microarray, 635 nm fluorescence, primary screen (AID 1081).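 Note: binding of the protein to compounds printed on small-molecule microarray slides.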 As to conditions: higher = more signal.
The nature of test [8]: FRG1 expression reporter modulators in myotubes – cell-based, C2C12 myotubes, firefly/Renilla luciferase, luminescence, FRG1 inhibition for FSHD, primary screen (AID 1084). The conditions noted are these: FRG1 promoter luciferase, higher = more signal, called active from +8 up or from −8 down.
Test [9] in a line: small molecules captured by biotinylated probe aFST – biochemical, small-molecule microarray, fluorescence 635/667, stem cell growth factor project, primary screen (AID 1086).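 Note: score merges 667 nm fluorescence with signal-to-noise of each printed compound spot.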 As to conditions: higher = more signal.
Test [10] can be described thus: binders of probe aHhip on microarray, primary screen, stem cell growth factor project, biochemical, small-molecule microarray, fluorescence 635/667 (AID 1087).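 Note: score merges spot fluorescence at 667nm with spot signal to noise ratio.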 The conditions noted are these: higher = more signal.
Test [11] concerns PRMT1 (protein arginine N-methyltransferase 1). The test can be described thus: small molecules binding arginine methyltransferase PRMT1 – biochemical, small-molecule microarray, 635 nm fluorescence, primary screen (AID 1088).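 Note: binding of Prmt1 protein to compounds spotted on small-molecule microarray slides.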 The conditions noted are these: higher = more signal.
A short description of test [12]: growth effects on S. cerevisiae YJM789 – YJM789 clinical isolate, OD600, 24 h, basal, primary screen (AID 1089).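 Note: growth of clinical yeast isolate S. cerevisiae YJM 789 seeded 1000 cells per well; test concentration not given here.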 The conditions noted are these: higher = more signal, called active from +8 up or from −8 down.
A short description of test [13]: S. pombe growth modifiers, basal conditions – strain 972, OD600, 24 h, no modulator, primary screen (AID 1090).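 Note: basal condition with compound alone and no growth modifier present; test concentration not given here.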 As to conditions: S. pombe 972 growth, higher = more signal, called active from +8 up or from −8 down.
Test [14] in a line: budding yeast growth modifiers under rapamycin – strain BY4716, OD600, 96 h, primary screen (AID 1091). Note: test concentration not given here. As to conditions: S. cerevisiae BY4716 + rapamycin, higher = more signal, called active from +8 up or from −8 down.
Test [15] deals with Torsin-1A-interacting protein 2 (Homo sapiens) (UniProt Q8NFQ8). Put plainly: small molecules binding lysate-expressed LULL1 – cell lysate, human LULL1 lysate, 635/667 nm fluorescence, primary screen (AID 1092).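 Note: score merges per-feature 667 nm fluorescence with signal-to-noise.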 As to conditions: small-molecule microarray, hLULL1 lysate binding, 635 nm fluorescence; higher = more signal.
Torsin-1A-interacting protein 2 (Homo sapiens), sequence (Q8NFQ8 whole entry, looked up): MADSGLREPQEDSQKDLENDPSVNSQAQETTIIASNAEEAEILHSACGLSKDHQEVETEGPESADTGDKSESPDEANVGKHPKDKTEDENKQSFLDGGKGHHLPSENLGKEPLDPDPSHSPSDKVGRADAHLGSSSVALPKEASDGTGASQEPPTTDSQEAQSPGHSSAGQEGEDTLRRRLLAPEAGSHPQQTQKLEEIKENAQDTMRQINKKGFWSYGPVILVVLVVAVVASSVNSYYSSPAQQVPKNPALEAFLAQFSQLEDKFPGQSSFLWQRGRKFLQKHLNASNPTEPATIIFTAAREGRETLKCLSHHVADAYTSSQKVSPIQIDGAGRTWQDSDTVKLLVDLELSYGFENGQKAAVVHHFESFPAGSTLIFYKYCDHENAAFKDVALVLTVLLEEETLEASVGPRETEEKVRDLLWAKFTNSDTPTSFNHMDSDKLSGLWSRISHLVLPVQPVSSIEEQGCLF
The nature of test [16]: optical density change of DRC41 E. coli – strain DRC41, OD650, 24 h, E. coli filamentation project, primary screen (AID 1093).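 Note: MC1000 strain lacking acrAB efflux and sulA so SOS filamentation is blocked; test concentration not given here.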 The conditions noted are these: E. coli DRC41 growth, higher = more signal, called active from +8 up or from −8 down.
The nature of test [17]: probe aLefty2 binding to arrayed compounds – biochemical, biotinylated probe, 635/667 nm fluorescence, primary screen (AID 1094).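 Note: score merges spot fluorescence near 667 nm with spot signal-to-noise ratio.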 As to conditions: small-molecule microarray, higher = more signal.
Test [18] concerns Noggin (protein binding on small-molecule microarray). The test can be described thus: small molecules binding Noggin protein – biochemical, 635/667 nm fluorescence, primary screen (AID 1095).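 Note: score merges 667 nm feature fluorescence with signal to noise over triplicate slides.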 The conditions noted are these: 635 nm fluorescence, higher = more signal.
Test [19] concerns the target Neurogenic locus notch homolog protein 3 (Homo sapiens) (UniProt Q9UM47). Put plainly: small molecules binding NOTCH3 protein – biochemical, 635/667 nm fluorescence, primary screen (AID 1096). The conditions noted are these: small-molecule microarray, 635 nm fluorescence, higher = more signal.
Test [20] in a line: probe aEGFR binding to arrayed compounds – biochemical, biotinylated probe, 635/667 nm fluorescence, primary screen (AID 1097).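 Note: probe is a biotinylated anti-EGFR antibody binding compounds printed on slides; score combines fluorescence near 667 nm and signal to noise of each spot.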 As to conditions: small-molecule microarray, higher = more signal.

Pro-neuregulin-1, membrane-bound isoform (Homo sapiens), sequence (Q02297 whole entry, looked up, the tested form may be a part, canonical isoform): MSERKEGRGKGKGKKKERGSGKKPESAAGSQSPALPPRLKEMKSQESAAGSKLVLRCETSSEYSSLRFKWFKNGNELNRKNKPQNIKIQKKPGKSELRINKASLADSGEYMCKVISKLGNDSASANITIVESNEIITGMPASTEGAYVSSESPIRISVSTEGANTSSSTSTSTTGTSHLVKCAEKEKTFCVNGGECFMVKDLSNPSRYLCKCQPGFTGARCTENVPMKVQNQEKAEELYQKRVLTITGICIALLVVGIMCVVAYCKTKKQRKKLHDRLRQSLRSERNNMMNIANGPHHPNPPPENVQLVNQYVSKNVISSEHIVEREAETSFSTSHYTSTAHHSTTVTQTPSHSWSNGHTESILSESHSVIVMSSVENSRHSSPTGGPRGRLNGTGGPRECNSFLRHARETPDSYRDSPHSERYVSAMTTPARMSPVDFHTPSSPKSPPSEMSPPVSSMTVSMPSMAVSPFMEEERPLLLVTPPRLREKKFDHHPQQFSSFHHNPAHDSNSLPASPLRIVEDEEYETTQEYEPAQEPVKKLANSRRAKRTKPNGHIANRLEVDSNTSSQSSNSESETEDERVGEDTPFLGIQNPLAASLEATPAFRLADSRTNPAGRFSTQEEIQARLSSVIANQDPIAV

On to `C=C(/C(=C/C[C@H](OC(=O)c1ccncc1)c1cccc(OCCO)c1)c1cnc2ccccc2c1)C(C)C`, for which the composite z-score in [1] was 0.0581; in [2] it was 0.857; in [3], -0.0448; in test [4] it was 1.34; in [5], 1.41; in [6] it was 1.07. The composite z-score was 0.884 in test [7]; 0.157 in [9]; 0.0695 in test [10]; 1.54 in test [11]; 1.21 in test [15]; -0.115 in test [17]. Further, the composite z-score in test [18] is 1.85; in test [19] it was 1.07; in [20], -0.0578. The z-score in test [8] was -2.64 (inactive); in [12], -25.3 (active); in test [13], -20.3 (active); in [14], -4.3 (inactive); in test [16], -0.315 (inactive).

`CCOC(=O)C[C@H]1[C@H](OC(=O)c2ccc(-c3ccccc3)cc2)[C@@H](NC(=O)CC(C)C)c2cc(OCCCO)ccc2N1C(=O)c1ccccc1`: the composite z-score in [1] is -0.308; in test [2], -0.288; in test [3], -0.0236; in [4], 0.311; in test [5] it was 0.623; in test [6], -0.037. For the same compound, the composite z-score in test [7] was 0.648; in test [9], 0.547; in test [10], -0.217; in [11], 0.468; in [15], 1.49; in test [17] it was -0.107. Also, the composite z-score was 0.49 in [18], 0.952 in test [19] and 0.048 in test [20]. Besides, the z-score in [8] is -0.165 (inactive); in test [12], 0.72 (inactive); in test [13], 1.4 (inactive); in test [14] it was 1.38 (inactive); in test [16], -0.513 (inactive).

On to `CN(C)C(=O)[C@]1(CCS(=O)(=O)c2ccccc2)N=C(c2ccc(OCCCO)cc2)O[C@@H]1c1ccccc1`, for which the composite z-score in test [1] amounted to 0.227; in test [2], 0.398; in [3], 0.0759; in [4], 0.88; in [5], 1.58; in test [6], 1.76. In addition, the composite z-score was 1.35 in test [7]; 0.968 in test [9]; -0.236 in test [10]; 1.42 in test [11]; 3.57 in test [15]; 0.0943 in [17]. Besides, the values for the composite z-score in test [18], in [19] and in [20] were 0.577, 1.01 and 0.127, respectively. Besides, the z-score in test [8] was -1.74 (inactive); in test [12], -0.897 (inactive); in test [13], -0.804 (inactive); in [14], 4.54 (inactive); in test [16], 0.29 (inactive).

Take `COC(=O)C1=CC(CCCO)=CC(C)N(Cc2cccc(OC(F)(F)F)c2)C=C1C(=O)OC` (stereo not given): the composite z-score is -0.385 in [1]; -0.383 in [2]; -0.0667 in [3]; 0.157 in test [4]; 0.412 in test [5]; 2.05 in [6]. The composite z-score in test [7] was 1.21; in test [9] it was 0.577; in test [10], -0.0994; in [11], 0.897; in test [15] it was 2.65; in test [17], -0.0712. Moreover, the composite z-score in test [18] is -0.296; in [19], 0.532; in test [20] it was -0.02. Also, the z-score in [8] was -0.181 (inactive); in [12] it was -0.743 (inactive); in test [13], -2.12 (inactive); in [14], 0.219 (inactive); in test [16] it was -1.53 (inactive).

Consider `COC(=O)C(CC#Cc1ccc2c(c1)[C@]1(C(=O)N2)[C@H](C(=O)Nc2nc3ccccc3s2)[C@H]2C(=O)O[C@H](c3ccccc3)[C@H](c3ccccc3)N2[C@@H]1c1ccc(OCCO)cc1)C(=O)OC`, for which the composite z-score was 0.156 in test [1]; 0.444 in [2]; -0.0036 in test [3]; 1.05 in [4]; 1.4 in test [5]; 1.87 in test [6]. Also, the composite z-score in [7] was 1.24; in test [9], 0.846; in test [10] it was -0.137; in test [11] it was 1.55; in test [15], 3.18; in test [17], 0.0973. Further, the composite z-score in test [18] is 1.59; in [19], 1.08; in test [20] it was 0.0766. In addition, the z-score is 1.9 (inactive) in test [8]; -0.442 (inactive) in [12]; -0.144 (inactive) in test [13]; 1.37 (inactive) in test [14]; 2.96 (inactive) in test [16].
